Shown are actives, neighbours in structure and some others; about 1.3% of the full set was active somewhere.
RXFP1 ag = agonists of human relaxin receptor RXFP1; Q9HBX9; HEK293T-RXFP1 cAMP TR-FRET, 30 min; response scale: percent of porcine relaxin response, buffer zero; Potency, µM (series often up to 57.5 µM), without a hit: top-dose activation, actives largely listed as activators; 370,000 compounds, 0.3% hits; AID 2676; active means well fitted activation curve with a large enough effect; inconclusive means small, poorly fitted or top-dose-only effect; further: potency means the concentration at half of the fitted maximal effect; on the % scale 0 is the no-effect control and ±100 the full control effect; nearly all actives have a fitted effect of over 60% in size
Target sequence (Q9HBX9 whole entry, looked up): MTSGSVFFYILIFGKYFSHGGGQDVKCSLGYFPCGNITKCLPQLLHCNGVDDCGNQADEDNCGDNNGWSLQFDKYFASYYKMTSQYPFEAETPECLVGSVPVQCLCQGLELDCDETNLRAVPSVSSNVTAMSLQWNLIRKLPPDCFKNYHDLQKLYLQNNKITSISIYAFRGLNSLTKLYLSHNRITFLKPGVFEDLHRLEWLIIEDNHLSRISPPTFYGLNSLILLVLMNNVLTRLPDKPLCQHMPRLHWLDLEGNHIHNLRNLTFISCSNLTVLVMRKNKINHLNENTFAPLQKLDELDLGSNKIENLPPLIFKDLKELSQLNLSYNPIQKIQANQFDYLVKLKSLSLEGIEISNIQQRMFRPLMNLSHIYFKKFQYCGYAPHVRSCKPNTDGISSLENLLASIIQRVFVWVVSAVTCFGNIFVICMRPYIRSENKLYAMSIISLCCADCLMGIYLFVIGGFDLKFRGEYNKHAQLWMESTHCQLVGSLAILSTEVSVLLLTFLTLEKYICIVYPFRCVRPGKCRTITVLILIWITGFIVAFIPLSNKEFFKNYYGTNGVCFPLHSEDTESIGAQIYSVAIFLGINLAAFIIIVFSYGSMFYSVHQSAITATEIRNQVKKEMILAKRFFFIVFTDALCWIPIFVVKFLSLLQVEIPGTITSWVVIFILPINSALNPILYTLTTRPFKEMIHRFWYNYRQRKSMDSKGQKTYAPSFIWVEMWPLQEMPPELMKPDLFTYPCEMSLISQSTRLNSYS
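cAMP rise read by TR-FRET after 30 min, 37C compound exposure (up to 58 uM) in RXFP1-transfected HEK293 cells with Ro 20174 present. EC50 from Hill-equation fits, with 29 nM porcine relaxin as 100% and buffer as basal.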
gsp antag = antagonists of gsp mutant (McCune-Albright syndrome); gsp-mutant cells, cAMP HTRF, 30 min; Potency, µM (highest dose often 76.9 µM), for the others: at the top dose activity change, negative = inhibition, most hits filed as inhibitors; 340,000 compounds, 0.4% hits; calls by dose curve; cell line not stated here;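 further: intracellular cAMP measured with PDE inhibitor Ro 20-1724 present during compound exposure; potency means the concentration at half of the fitted maximal effect; on the % scale 0 is the no-effect control and ±100 the full control effect; nearly all actives have a fitted effect of over 65% in size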
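Cells, 2000/well, grown 16–24 h in DMEM 10% FBS with 0.5 mg/ml G418, then compounds plus […] (300 uM addition stock), 30 min at 37C. cAMP read by HTRF (cAMP-d2 and anti-cAMP antibody-K in lysis buffer) after 30 min RT.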
RXFP1 antagonist = blocks the human relaxin receptor RXFP1; Q9HBX9; HEK293-RXFP1, relaxin-stimulated cAMP HTRF, 30 min; hits give low values; activity change, negative = inhibition, % at 57.5 µM; 350,000 compounds, 0.59% hits; AID 1259400;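 active means activity change of -60% or lower, but not beyond a set lower limit; inconclusive means change between -60% and -40%, or beyond the set limit; inactive means change above -40%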; further: on the % scale 0 is the no-effect control and ±100 the full control effect
pAkt inh = inhibitors of Akt phosphorylation; 360,000 compounds, 0.32% hits; activity change, % for hits at 50 µM; Neuro2A IGF-stimulated pAkt S473 HTRF, 20 min; hits give low values; in the data active means activity change below about -80%; inconclusive means mostly about -51% to -80%; further: on the % scale 0 is the no-effect control and ±100 the full control effect
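Single-point screen (50 µM final compound) in Neuro2A cells stimulated 20 min with 6 nM IGF at 37 deg C. After lysis, Ser473-phosphorylated Akt read by HTRF (ex 330 nm, em 615/665 nm) as the 665/615 ratio.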
gsp agonist = activates gsp, the McCune-Albright syndrome mutation. 340,000 compounds, 0.13% hits. Potency, µM (series often up to 76.9 µM), for inactives: at the top dose activation (cAMP increase), most hits filed as activators. gsp mutant cells, cAMP HTRF, 30 min. AID 624287; active means well fitted activation curve with a large enough effect; inconclusive means small, poorly fitted or top-dose-only effect, or another doubt; inactive means no such curve, though single readings can be large or run the other way; cell line not stated here;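 further: phosphodiesterase inhibitor Ro 20-1724 added with compounds to block cAMP breakdown; potency means the concentration at half of the fitted maximal effect; nearly all actives have a fitted effect of over 60% in size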
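Cells stably selected in G418 were plated at 2000/well, grown 16-24 hr, then given compounds in DMSO with the PDE inhibitor […] (300 uM solution added) for 30 min at 37C; cAMP was read by HTRF.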
The depositor's hits bear a star; [ ] = dose if it differs, or a comment.

For COc1ccc(CC(=O)NNS(=O)(=O)c2ccccc2[N+](=O)[O-])cc1OC the results were RXFP1 ag -5%, gsp antag -11%, RXFP1 antagonist 9, pAkt inh inactive and gsp agonist -5%[15.4 µM].
Screening CSc1nc(-c2cccs2)c(C#N)c(=O)[nH]1 returned RXFP1 ag 14µM*, gsp antag 18%, RXFP1 antagonist 23, pAkt inh inactive and gsp agonist 112%[15.4 µM].
Screening CN1C(=O)CC(C)(c2ccccc2)C1=O (stereo not given) returned RXFP1 antagonist 17.
O=C(N/N=C/c1ccc(-c2cccc([N+](=O)[O-])c2)o1)c1ccccc1O was read as RXFP1 ag 3%, gsp antag 50µM*, RXFP1 antagonist -6, pAkt inh inactive and gsp agonist -23%.
CCC(=O)N1c2ccc(S(=O)(=O)CCC(=O)N3CCN(c4ccc(F)cc4)CC3)cc2CC1C (stereo not given) was read as RXFP1 ag 3%.
Cc1cc(S(=O)(=O)Nc2ccc(C(=O)NCC3(N4CCCCC4)CCCCC3)cc2)ccc1F was read as RXFP1 ag 0%, gsp antag 0%, RXFP1 antagonist -77*, pAkt inh inactive and gsp agonist 18%[15.4 µM].
Screening CCS(=O)(=O)c1ncc(Cl)c(C(=O)N2CCN(c3cccc(Cl)c3)CC2)n1 returned RXFP1 ag -1% and RXFP1 antagonist inconclusive.
`COc1ccc(NC(=O)CSc2ccc3nnc(-c4cccnc4)n3n2)cc1OC` gave RXFP1 ag 18µM*, gsp antag 4%, RXFP1 antagonist 10, pAkt inh inactive and gsp agonist inconclusive.
`COc1ccccc1NC(=O)Nc1nc(CC(=O)NCc2ccc(F)cc2)cs1` gave RXFP1 ag -2%, gsp antag inconclusive, RXFP1 antagonist -76*, pAkt inh inactive and gsp agonist -2%.
`CC1(C)Cc2c(C#N)c(NCc3ccco3)nc(-c3ccco3)c2CO1` gave RXFP1 ag 2%, gsp antag 17%, RXFP1 antagonist -5, pAkt inh -89%* and gsp agonist 9%.
For CCCN1C(=O)C(Cc2nc3ccccc3c(=O)n2-c2ccc(OC)cc2)c2cc(C)ccc21 (stereo not given) the results were RXFP1 ag -1% and RXFP1 antagonist -3.
Screening Cc1ccc(NC(=O)N2CCc3c([nH]c4ccccc34)C2c2ccccc2F)c(Cl)c1 (stereo not given) returned RXFP1 ag 2% and RXFP1 antagonist inconclusive.
COCCCn1c(C(=O)NCCC2=CCCCC2)cc2c(=O)n3ccccc3nc21 was read as RXFP1 ag 16%, gsp antag 8%, RXFP1 antagonist 2, pAkt inh inactive and gsp agonist 7.1µM*.
Screening CC(=O)Nc1ccc(N2CCN(C(=O)c3cccs3)CC2)cc1 returned RXFP1 ag -1%, gsp antag 6%, RXFP1 antagonist 1, pAkt inh inactive and gsp agonist -1%.
`COc1ccc(-n2c(SCC(=O)Nc3nnc(C)s3)nc3c([nH]c4ccccc43)c2=O)cc1` gave RXFP1 ag 3% and RXFP1 antagonist -7.
`CN(c1ccccc1)c1ccc(/C=C/[N+](=O)[O-])cc1` gave RXFP1 ag 0%, gsp antag 13%, RXFP1 antagonist -108*, pAkt inh inactive and gsp agonist 0%[15.4 µM].
For Clc1ccccc1OCCSc1nnc(-c2cccs2)o1 the results were RXFP1 ag 1% and RXFP1 antagonist -8.
For CCN(CC)S(=O)(=O)c1ccc(O)c(NC(=O)c2cc(-c3cc(OC)c(OC)c(OC)c3)nc3ccccc23)c1 the results were RXFP1 ag 9%, gsp antag 35µM*, RXFP1 antagonist inconclusive, pAkt inh inactive and gsp agonist inconclusive.
Screening Nc1ccc(-c2cc3ccccc3oc2=O)cc1 returned RXFP1 ag 4%, gsp antag 7%, RXFP1 antagonist 11, pAkt inh inactive and gsp agonist -15%[15.4 µM].
`Cc1sc2ncn(CC(=O)Nc3cccc(C(F)(F)F)c3)c(=O)c2c1S(=O)(=O)N1CCN(C)CC1` gave RXFP1 ag 1%.
CCS(=O)(=O)c1oc(-c2ccc(F)cc2)nc1S(=O)(=O)c1ccccc1 was read as RXFP1 ag -1% and RXFP1 antagonist -107*.
Screening Cc1cc2c(c(=O)o1)C(C(C)C)C(C#N)=C(N)O2 (stereo not given) returned RXFP1 ag 1%, gsp antag 10%, RXFP1 antagonist -15, pAkt inh -100%* and gsp agonist 10%.
`CO/N=C(/C(=O)N[C@@H]1C(=O)N2C(C(=O)[O-])=C(C[n+]3ccn4ncccc43)CS[C@H]12)c1nsc(N)n1` gave RXFP1 antagonist 16.
`O=C(Nc1ccc(F)cc1F)c1ccc2nc(N3CCOCC3)sc2c1` gave RXFP1 ag 21%, gsp antag -4%, pAkt inh inactive and gsp agonist -27%.
For COc1cc(/C=C(\CCC(=O)O)c2nc3ccccc3s2)ccc1OCC(=O)Nc1c(Cl)cccc1Cl the results were gsp antag 28µM*, RXFP1 antagonist -3, pAkt inh inactive and gsp agonist -48%.
COc1cc(CN(C(=O)c2cccc(C)c2)c2ccccn2)cc(OC)c1OC was read as RXFP1 ag 4%.
For COc1ccc(CCNC(=O)c2cnc(C)cn2)cc1 the results were RXFP1 ag 1%, gsp antag 8%, RXFP1 antagonist -6, pAkt inh inactive and gsp agonist inconclusive.
Nc1ccc([N+](=O)[O-])c(C(F)(F)F)c1 was read as RXFP1 antagonist 16.
CCOC(=O)N1CCN(C(=O)c2cc3cc(Cl)ccc3[nH]2)CC1 was read as RXFP1 ag 6%, gsp antag 50µM*, RXFP1 antagonist 0, pAkt inh inactive and gsp agonist -17%.
`COc1cccc(NC(=O)c2c(-c3ccc(C)cc3)nnc3ccccc23)c1` gave RXFP1 ag -1% and RXFP1 antagonist -23.
Screening CCc1c(C(=O)Nc2ccccc2)c(C)[nH]c(=S)c1C#N returned RXFP1 ag 9%, gsp antag 5%, RXFP1 antagonist -1, pAkt inh inactive and gsp agonist 13µM*.
Screening Cc1c(N)cccc1C(F)(F)F returned RXFP1 antagonist -9.
Clc1ccc(-c2ccc(-c3nn4c(-c5ccco5)nnc4s3)o2)cc1 was read as gsp antag -10%, RXFP1 antagonist 4, pAkt inh inactive and gsp agonist -56%.
Cc1c(N=Nc2c(-c3ccc([N+](=O)[O-])cc3)[nH]n(C(N)=S)c2=O)cccc1[N+](=O)[O-] was read as RXFP1 ag -2%, gsp antag 8.9µM*, RXFP1 antagonist -24, pAkt inh inactive and gsp agonist -16%.
`O=C(Nc1ccc(Cl)cc1)C1CCN(c2nc3ccccc3n3cccc23)CC1` gave RXFP1 ag 3% and RXFP1 antagonist -6.
`COc1cccc(NC(=O)Nc2nc(SC)ns2)c1` gave RXFP1 ag 2%, gsp antag -24%, RXFP1 antagonist -2, pAkt inh inactive and gsp agonist -39%.

Source: PubChem
